Laboratory results as given in PubChem BioAssay.
Calls of active or inactive are those of the source.

Columns and labels:
[1] = tested on: PRMT1 (protein arginine N-methyltransferase 1); test: PRMT1 binders on small-molecule microarrays, primary screen, biochemical, small-molecule microarray, 635 nm fluorescence (AID 1088); settings: small-molecule microarray binding, higher = more signal;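 note: binding of Prmt1 protein to compounds spotted on small-molecule microarray slides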
[2] = yeast growth modulation, basal conditions, primary screen, YJM789 clinical isolate, OD600, 24 h (AID 1089);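 note: growth of clinical yeast isolate S. cerevisiae YJM 789 seeded 1000 cells per well; test concentration not given here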; settings: S. cerevisiae YJM789 growth, higher = more signal, called active from +8 up or from −8 down
[3] = fission yeast growth modulation, primary screen, strain 972, OD600, 24 h, no modulator (AID 1090);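 note: basal condition with compound alone and no growth modifier present; test concentration not given here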; settings: S. pombe 972 growth, higher = more signal, called active from +8 up or from −8 down
[4] = S. cerevisiae growth modulation with rapamycin, primary screen, strain BY4716, OD600, 96 h (AID 1091); settings: higher = more signal, called active from +8 up or from −8 down; note: test concentration not given here
[5] = target: Torsin-1A-interacting protein 2 (Homo sapiens) (UniProt Q8NFQ8); test: LULL1 binders on small-molecule microarray, primary screen, cell lysate, human LULL1 lysate, 635/667 nm fluorescence (AID 1092); settings: hLULL1 lysate binding, 635 nm fluorescence, higher = more signal;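 note: probe is lysate of COS7 cells overexpressing human LULL1; score merges per-feature 667 nm fluorescence with signal-to-noise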
Torsin-1A-interacting protein 2 (Homo sapiens), sequence (Q8NFQ8 whole entry, looked up): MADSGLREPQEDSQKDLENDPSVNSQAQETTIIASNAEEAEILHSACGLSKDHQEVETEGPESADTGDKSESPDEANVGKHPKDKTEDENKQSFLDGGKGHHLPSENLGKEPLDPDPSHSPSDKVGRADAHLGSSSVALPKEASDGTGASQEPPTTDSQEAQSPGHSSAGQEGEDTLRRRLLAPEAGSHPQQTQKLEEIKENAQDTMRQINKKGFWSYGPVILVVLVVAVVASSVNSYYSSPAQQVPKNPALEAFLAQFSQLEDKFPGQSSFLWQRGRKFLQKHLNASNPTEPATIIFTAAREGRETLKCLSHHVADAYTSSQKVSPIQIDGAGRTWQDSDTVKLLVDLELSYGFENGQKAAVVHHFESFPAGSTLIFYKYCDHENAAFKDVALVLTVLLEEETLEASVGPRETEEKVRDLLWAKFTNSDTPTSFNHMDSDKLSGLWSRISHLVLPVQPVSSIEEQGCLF

[6] = E. coli growth modulation, two-sided OD650, primary screen, E. coli filamentation project, strain DRC41, 24 h (AID 1093); settings: OD650, 24 h, higher = more signal, called active from +8 up or from −8 down;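 note: MC1000 strain lacking acrAB efflux and sulA so SOS filamentation is blocked; test concentration not given here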
[7] = small-molecule microarray binders of probe aLefty2, primary screen, biochemical, biotinylated probe, 635/667 nm fluorescence (AID 1094); settings: higher = more signal;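 note: score merges spot fluorescence near 667 nm with spot signal-to-noise ratio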
[8] = tested on: Noggin (protein binding on small-molecule microarray); test: Noggin binders on small-molecule microarray, primary screen, biochemical, 635/667 nm fluorescence (AID 1095); settings: 635 nm fluorescence, higher = more signal;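 note: score merges 667 nm feature fluorescence with signal to noise over triplicate slides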
[9] = target: Neurogenic locus notch homolog protein 3 (Homo sapiens) (UniProt Q9UM47); test: NOTCH3 binders on small-molecule microarray, primary screen, biochemical, 635/667 nm fluorescence (AID 1096); settings: NOTCH3 binding, 635 nm fluorescence, higher = more signal
Neurogenic locus notch homolog protein 3 (Homo sapiens), sequence (Q9UM47 whole entry, looked up): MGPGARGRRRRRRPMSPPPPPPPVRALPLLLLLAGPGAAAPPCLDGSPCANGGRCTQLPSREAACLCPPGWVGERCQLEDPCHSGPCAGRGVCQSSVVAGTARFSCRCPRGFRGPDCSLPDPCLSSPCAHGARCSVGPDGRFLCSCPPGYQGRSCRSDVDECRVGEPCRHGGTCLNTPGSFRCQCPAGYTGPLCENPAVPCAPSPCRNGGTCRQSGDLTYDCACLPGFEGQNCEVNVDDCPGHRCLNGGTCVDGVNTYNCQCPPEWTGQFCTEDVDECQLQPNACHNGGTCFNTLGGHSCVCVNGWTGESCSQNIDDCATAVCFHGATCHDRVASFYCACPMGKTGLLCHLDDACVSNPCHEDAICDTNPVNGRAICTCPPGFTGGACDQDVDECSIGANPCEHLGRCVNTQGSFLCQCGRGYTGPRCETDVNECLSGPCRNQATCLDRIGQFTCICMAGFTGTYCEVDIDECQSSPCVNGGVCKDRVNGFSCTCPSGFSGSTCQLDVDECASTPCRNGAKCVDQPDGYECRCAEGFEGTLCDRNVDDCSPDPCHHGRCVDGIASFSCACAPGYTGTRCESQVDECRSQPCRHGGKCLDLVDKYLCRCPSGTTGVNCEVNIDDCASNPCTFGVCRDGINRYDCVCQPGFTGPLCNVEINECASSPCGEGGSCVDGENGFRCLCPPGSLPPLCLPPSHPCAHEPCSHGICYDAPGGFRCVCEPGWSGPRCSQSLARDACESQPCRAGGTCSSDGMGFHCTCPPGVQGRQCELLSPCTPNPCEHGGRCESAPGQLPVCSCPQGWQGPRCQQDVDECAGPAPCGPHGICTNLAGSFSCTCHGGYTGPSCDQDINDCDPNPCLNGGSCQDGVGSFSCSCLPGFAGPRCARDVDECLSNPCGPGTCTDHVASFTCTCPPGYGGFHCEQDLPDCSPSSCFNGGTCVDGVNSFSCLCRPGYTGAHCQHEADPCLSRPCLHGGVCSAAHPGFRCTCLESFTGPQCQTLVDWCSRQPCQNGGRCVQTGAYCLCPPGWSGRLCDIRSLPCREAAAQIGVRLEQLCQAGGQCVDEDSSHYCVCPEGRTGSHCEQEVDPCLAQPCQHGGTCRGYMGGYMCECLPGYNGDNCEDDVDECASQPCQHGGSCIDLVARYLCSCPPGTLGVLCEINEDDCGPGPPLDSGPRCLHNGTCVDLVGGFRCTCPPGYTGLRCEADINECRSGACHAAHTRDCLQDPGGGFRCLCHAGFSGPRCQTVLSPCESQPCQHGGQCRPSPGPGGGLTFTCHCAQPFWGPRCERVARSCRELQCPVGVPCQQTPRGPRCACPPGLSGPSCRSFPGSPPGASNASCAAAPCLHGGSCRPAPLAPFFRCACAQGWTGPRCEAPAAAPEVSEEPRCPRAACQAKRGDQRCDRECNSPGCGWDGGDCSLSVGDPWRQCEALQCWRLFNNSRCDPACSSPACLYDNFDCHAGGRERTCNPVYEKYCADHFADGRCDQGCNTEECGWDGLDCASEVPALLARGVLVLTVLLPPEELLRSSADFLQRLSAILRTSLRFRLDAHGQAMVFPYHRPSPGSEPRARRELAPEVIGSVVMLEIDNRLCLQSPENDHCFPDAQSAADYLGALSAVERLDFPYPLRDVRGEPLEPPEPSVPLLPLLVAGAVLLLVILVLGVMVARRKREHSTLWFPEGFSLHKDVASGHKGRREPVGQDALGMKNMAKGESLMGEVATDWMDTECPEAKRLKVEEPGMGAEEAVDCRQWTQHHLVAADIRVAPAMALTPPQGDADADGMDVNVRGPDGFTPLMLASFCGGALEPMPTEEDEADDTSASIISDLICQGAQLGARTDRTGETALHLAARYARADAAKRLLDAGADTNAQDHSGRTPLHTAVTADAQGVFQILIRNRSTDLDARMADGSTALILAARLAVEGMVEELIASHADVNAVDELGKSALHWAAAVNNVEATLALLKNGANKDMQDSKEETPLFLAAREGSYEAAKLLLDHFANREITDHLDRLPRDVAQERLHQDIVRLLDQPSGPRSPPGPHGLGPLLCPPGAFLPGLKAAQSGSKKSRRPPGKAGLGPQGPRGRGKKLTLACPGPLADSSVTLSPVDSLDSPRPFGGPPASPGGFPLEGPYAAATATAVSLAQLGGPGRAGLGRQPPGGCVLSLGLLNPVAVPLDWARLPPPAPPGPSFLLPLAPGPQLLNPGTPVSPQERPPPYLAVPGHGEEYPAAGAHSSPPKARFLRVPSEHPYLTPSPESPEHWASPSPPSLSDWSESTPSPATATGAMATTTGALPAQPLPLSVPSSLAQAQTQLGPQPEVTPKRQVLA

[10] = small-molecule microarray binders of probe aEGFR, primary screen, biochemical, biotinylated probe, 635/667 nm fluorescence (AID 1097); settings: higher = more signal;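 note: probe is a biotinylated anti-EGFR antibody binding compounds printed on slides; score combines fluorescence near 667 nm and signal to noise of each spot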

Structure (SMILES)	composite z-score [1]	z-score [2]	z-score [3]	z-score [4]	composite z-score [5]	z-score [6]	composite z-score [7]	composite z-score [8]	composite z-score [9]	composite z-score [10]
C#C[C@H](O[Si](C#Cc1ccc(Oc2ccccc2)cc1)(C(C)C)C(C)C)c1ccccc1	1.23	-0.824 (inactive)	-19.1 (active)	-0.42 (inactive)	1.02	-0.547 (inactive)	-0.0666	0.531	0.185	-0.0286
CC1CC/C=C\[C@H]2OC34C=CCN(Cc5ccccc5)C(=O)[C@H]3N(CCCO)C(=O)[C@@H]4C2C(=O)O1 (stereo not given in full)	0.398	-1.7 (inactive)	-1.25 (inactive)	-0.807 (inactive)	1.97	0.56 (inactive)	-0.254	-1.12	-0.106	-0.283
O=C1N(Cc2ccccc2)c2ccccc2[C@@H]2OC(c3ccc(OCCCO)cc3)=N[C@]12CCS(=O)(=O)c1ccccc1	1.5	0.805 (inactive)	1.11 (inactive)	7.05 (inactive)	2.98	0.0515 (inactive)	0.169	1.11	0.783	0.0248
C[N+](C)(C)CCCCCCNC(=O)[C@@H]1C[C@@H]2C(=O)N[C@@H](Cc3ccccc3)C(=O)N2[C@@H]1c1cccc(OCCO)c1	1.57	-0.165 (inactive)	0.297 (inactive)	-0.214 (inactive)	2.87	1.02 (inactive)	0.0235	1.82	1.09	-0.0688
CCCCC(CC)C(O)C1C=CC2C(=O)N(Cc3ccccc3)C(=O)C2N1n1cnnc1 (stereo not given)	0.249	-0.279 (inactive)	-0.359 (inactive)	-0.435 (inactive)	0.77	-1.05 (inactive)	-0.0238	-0.0141	-0.22	-0.0253
NC(=O)NCC#Cc1ccc2c(c1)[C@]1(C(=O)N2)[C@H](c2ccccc2OCCO)N2[C@H](c3ccccc3)[C@H](c3ccccc3)OC(=O)[C@H]2[C@@H]1C(=O)Nc1nc2ccccc2s1	1.24	1.99 (inactive)	1.61 (inactive)	3.78 (inactive)	2.49	1.15 (inactive)	-0.0416	0.288	0.773	-0.178
C=CCN1C(=O)[C@]2(O[C@H](CCn3cc([C@H](O)c4ccccc4)nn3)[C@@H]([Si](C)(C)c3ccc(OC)cc3)[C@@H]2C)c2cc(N3CCC3=O)ccc21	0.942	0.487 (inactive)	0.406 (inactive)	2.47 (inactive)	1.56	1.28 (inactive)	-0.0397	1.82	0.803	-0.154
COc1cc2c(cc1OC)CN(C(=O)[C@@H]1[C@H]3C(=O)O[C@H](c4ccccc4)[C@H](c4ccccc4)N3[C@H](c3ccccc3OCCO)[C@@]13C(=O)Nc1ccc(C#CCCO)cc13)CC2	1.56	1.47 (inactive)	-1.3 (inactive)	2.22 (inactive)	3.02	1.15 (inactive)	-0.108	0.772	1.08	-0.0624
COCCCNC(=O)[C@@H]1c2ccccc2C(=O)N(Cc2ccccc2Cl)[C@H]1c1ccc(CO)cc1	1.53	-0.103 (inactive)	-0.329 (inactive)	-0.59 (inactive)	2.26	2.55 (inactive)	-0.101	0.522	0.388	-0.13
[N-]=[N+]=Nc1ccccc1[C@H]1OC(c2ccc(OCCCO)cc2)=N[C@@]1(CCS(=O)(=O)c1ccccc1)C(N)=O	1.01	-0.268 (inactive)	-2.33 (inactive)	0.372 (inactive)	2.56	1.36 (inactive)	0.24	-0.194	0.42	0.401
CCCC[C@@H]1C[C@H]1[C@@H](NC(=O)c1ccccc1)c1ccc(C(=O)OC)cc1	-0.406	-1.24 (inactive)	-11.2 (active)	-2.61 (inactive)	0.0062	-1.13 (inactive)	0.285	0.894	-0.544	-0.224
C=CCC(OC(C)=O)[C@@H]1[C@@H](N(Cc2cccc3ccccc23)C(=O)c2ccc(-c3ccccc3)cc2)c2cc(OCCCO)ccc2N1C(=O)c1ccc2ccccc2c1 (stereo not given in full)	0.833	-0.226 (inactive)	0.435 (inactive)	0.009 (inactive)	1.76	-0.601 (inactive)	-0.0174	0.251	0.643	-0.0578
CC(C)NC(=O)[C@@]1(C)c2ccccc2C(=O)N(Cc2cc(C(F)(F)F)cc(C(F)(F)F)c2)[C@H]1c1ccc(CO)cc1	1.4	0.49 (inactive)	0.155 (inactive)	-0.0902 (inactive)	3	-0.0192 (inactive)	-0.239	-0.729	-0.301	-0.295
CCOC(=O)C[C@H]1[C@H](OC(=O)c2ccc(-c3ccccc3)cc2)[C@@H](NC(=O)Cc2ccc(OC)cc2)c2cc(OCCCO)ccc2N1C(=O)c1ccccc1	-0.15	0.359 (inactive)	0.822 (inactive)	0.72 (inactive)	0.905	-0.69 (inactive)	0.044	0.763	0.238	-0.122
CN1C=C(C(=O)OCCS(C)(=O)=O)C(C(=O)OCCS(C)(=O)=O)=CC(c2ccc(CO)cc2)=CC1C1CC1 (stereo not given)	0.522	0.243 (inactive)	-1.34 (inactive)	0.678 (inactive)	1.33	0.108 (inactive)	-0.22	0.425	0.415	-0.103
COC(=O)[C@@]1(Cc2ccc(F)cc2)[C@H]2c3cc(C(=O)N4CCCC4)n(Cc4ccc(S(C)(=O)=O)cc4)c3C[C@H]2CN1C(=O)c1ccccc1	-0.0384	-0.13 (inactive)	0.365 (inactive)	1.48 (inactive)	3.29	-1.02 (inactive)	0.267	-0.771	1.02	0.123
O=C(c1ccccc1)N1Cc2ccccc2C[C@@]2(COC(c3ccc(OCCCO)cc3)=N2)C1=O	1.55	-1.1 (inactive)	-11.1 (active)	3.57 (inactive)	3.39	0.0571 (inactive)	0.0478	0.779	1.04	-0.0439
COc1ccc(CCNC(=O)[C@@]2(Sc3ccc(C)cc3)CC(=O)N(C3Cc4ccccc4C3)[C@@H]2c2ccc(CO)cc2I)cc1	0.789	0.534 (inactive)	-2.75 (inactive)	3.02 (inactive)	1.99	0.171 (inactive)	0.119	-1.37	-0.0239	-0.172
COCCOC(=O)N1C(=O)[C@@]2(c3cc(C#CC4(O)CCCCCC4)ccc31)[C@H](c1ccccc1OCCO)N1[C@H](c3ccccc3)[C@H](c3ccccc3)OC(=O)[C@H]1[C@@H]2C(=O)N1CCN(c2ncccn2)CC1	1.55	2.46 (inactive)	1.5 (inactive)	6.01 (inactive)	2.73	1.02 (inactive)	0.028	0.574	0.959	0.219
CCC[C@@H]1C[C@@]1(CCC)[C@@H](NC(=O)c1ccccc1)c1cccc(Cl)c1	0.596	1.47 (inactive)	1.52 (inactive)	2.12 (inactive)	3.23	-0.452 (inactive)	0.497	0.149	1.15	0.913
COCCOC(=O)N1C(=O)[C@@]2(c3cc(C#CC4(O)CCCCCC4)ccc31)[C@H](c1ccc(OCCO)cc1)N1[C@H](c3ccccc3)[C@H](c3ccccc3)OC(=O)[C@H]1[C@@H]2C(=O)N1CCN(c2ncccn2)CC1	1.56	2.64 (inactive)	2.26 (inactive)	6.24 (inactive)	2.69	0.0846 (inactive)	-0.136	1.67	1.08	-0.108
O=C1c2ccccc2[C@](Cc2ccccc2I)(C(=O)NCCN2CCOCC2)[C@H](c2ccc(CO)cc2)N1C1CCCCC1	1.43	-0.139 (inactive)	-0.156 (inactive)	0.216 (inactive)	1.53	1.09 (inactive)	0.227	1.12	1.06	0.521
Cc1nc2cc(Br)ccc2c(=O)o1	0.648	-0.764 (inactive)	0.597 (inactive)	-1.07 (inactive)	1.27	-1.07 (inactive)	-0.082	0.198	1.04	0.104
COCCCNC(=O)[C@]1(CCC(=O)OC(C)(C)C)N=C(c2ccc(OCCCO)cc2)O[C@@H]1c1ccccc1CN=[N+]=[N-]	1.54	0.15 (inactive)	0.556 (inactive)	-0.78 (inactive)	2.92	-0.613 (inactive)	0.0894	0.33	0.89	-0.0315
COc1ccc(CCNC(=O)[C@@]2(C)c3ccccc3C(=O)N(C(C)C)[C@H]2c2ccc(CO)cc2)cc1	0.601	-0.122 (inactive)	-0.366 (inactive)	-0.321 (inactive)	2.15	0.721 (inactive)	-0.107	0.456	-0.399	0.0117
CCOC(=O)[C@H]1C/C=C/C[C@H](C(=O)OCC)C(=O)O[C@H]2[C@@H](OC)O[C@H](CO)[C@@H](OC(=O)c3c(OC)cccc3OC)[C@@H]2OC1=O	1.33	0.172 (inactive)	-1.13 (inactive)	3.72 (inactive)	2.86	-0.901 (inactive)	0.573	1.15	0.982	-0.0921
CNS(=O)(=O)c1ccc(C)cc1	1.14	-2.29 (inactive)	-2.38 (inactive)	-0.719 (inactive)	0.283	2.55 (inactive)	-0.165	1.19	0.629	-0.101
COc1cc2c(cc1O)C(c1cccs1)N(C)CC2 (stereo not given)	-0.414	0.213 (inactive)	1.07 (inactive)	-2.13 (inactive)	-0.849	0.841 (inactive)	-0.0943	-0.428	-0.0102	-0.151
COC(=O)[C@@]1(Cc2ccc(OC)cc2)[C@H]2c3cc(C(=O)N(C)C)n(Cc4ccc(S(C)(=O)=O)cc4)c3C[C@H]2CN1C(=O)c1ccccc1	-0.142	-3.22 (inactive)	-0.462 (inactive)	-0.154 (inactive)	3.4	0.0416 (inactive)	-0.264	0.715	1.11	0.0174
